# The list is not random: actives were taken first. Their share in the collection is about 4.2%.
# ssDAF-12 act: S. stercoralis DAF-12 nuclear receptor activators, primary screen, cell-based, luminescence, HEK293, GRIP1 co-expression, lit1-tk-luc; Nuclear hormone receptor DAF-12 (Strongyloides stercoralis); HEK293 ssDAF-12/GRIP1 lit1-tk-luc reporter; % of 3 µM dafachronic acid response; activation, % at 6.8 µM; actives 1% (n = 370,000); AID 652126, 2013;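 active means activation above the mean over all tested compounds plus 3 SD, cut at about 0.9% in these data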;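 further: 0% = DMSO-only wells and 100% = 3 µM delta7-dafachronic acid wells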
# hcDAF12 agonist: H. contortus DAF-12 nuclear receptor activators, primary screen, cell-based, luminescence, HEK293, lit1-tk-luc reporter; HEK293 hcDAF-12 lit1-tk-luc reporter; 0% DMSO, 100% Δ7-dafachronic acid; activation, % at 6.8 µM; actives 1.4% (n = 370,000); AID 652067, 2013;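 active means activation above the mean of all tested compounds plus 3 SD, cut at about 5.5% in these data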;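 further: 100% = response to 3 µM Δ7-dafachronic acid high control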
# hgDAF12 agonist: H. glycines DAF-12 receptor agonists, primary screen, cell-based, luminescence, HEK293, GAL4 fusion, UAS-luciferase; Nuclear hormone receptor DAF-12 (Heterodera glycines), GAL4 fusion; actives 1.8% (n = 370,000); AID 687014, 2013; activation, % at 6.8 µM; HEK293 GAL4-hgDAF12 UAS-luciferase reporter, agonist luminescence; normalized to butyrate control;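 active means activation above a cutoff set at the mean of all screened compounds plus 3 SD, cut at about 10% in these data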;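 further: 0% = DMSO wells and 100% = sodium butyrate wells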
# SMARCA2 act: SMARCA2 (BRM) function activators, primary screen, cell-based, luminescence, high throughput; MG213 cells, MMTV-luciferase reporter, dexamethasone, overnight; activation, % at 9.1 µM; actives 1% (n = 370,000); in the data active means activation above about 7.8%;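 further: 0% = vehicle wells and 100% = reference activator wells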
# DAX1 inh: DAX1 (NR0B1) inhibitors on StAR promoter, primary screen, cell-based, luminescence, SF-1 (NR5A1), full-length DAX-1 | HEK293T StAR-luciferase reporter, SF-1/DAX-1 repression relief | inhibition, % at 6.8 µM | actives 1.1% (n = 370,000) | AID 652010, 2013;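 active means inhibition above the mean over all tested compounds plus 3 SD, cut at about 3.6% in these data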;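 further: 0% = DAX-1 cells with DMSO and 100% = cells lacking DAX-1 with DMSO; higher inhibition means more luminescence from relief of DAX-1 repression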
# Active calls of the source: *; · = no result shown.
SMILES,ssDAF-12 act,hcDAF12 agonist,hgDAF12 agonist,SMARCA2 act,DAX1 inh
c1cnc2nc(-c3ccc4c(c3)OCO4)cn2c1,-1,3,13*,7,4.1*
O=C(CSc1nnc(COc2ccccc2)n1-c1ccccc1)Nc1ccc2c(c1)OCO2,-1,-1,1,-2,-2
Cc1noc(C(=O)Nc2cccc(O)c2)c1Cl,0,5.6*,4,-1,1
CC(=O)Nc1ccc(-c2cc(C(=O)O)c3cc4ccccc4cc3n2)cc1,1.8*,5.9*,3,5,0
O=C(NCCC1=CCCCC1)NC12CC3CC(CC(C3)C1)C2,0,5,5,-1,3.7*
Nc1cc(=O)[nH]c(SCC(=O)Nc2ccc(F)c(Cl)c2)n1,-1,-1,0,-3,1
O=C(NC1=NCCS1)c1ccccc1,0,-1,3,-2,1
CCOC(=O)Cn1cc(CN2C(C(=O)OC)CN(Cc3ccc(OC)cc3)CCS2(=O)=O)nn1 (stereo not drawn),-2,-1,0,-5,1
COc1cc(Cl)c(C)cc1NC(=O)c1cccc(OC)c1OC,-1,0,11*,6,1
CCOc1cc(Br)cc(C(c2c(C(=O)O)[nH]c3ccccc23)c2c(C(=O)O)[nH]c3ccccc23)c1O,-1,5,2,0,0
COc1cc(/C=N/NC(=O)CN2CCCCC2)ccc1OCc1ccc(Br)cc1,0,3,12*,7,2
Cc1sc2nc(CSC(C)C(=O)Nc3ccccn3)[nH]c(=O)c2c1C (stereo not drawn),-1,2,4,-1,4.0*
COCC(=O)N(Cc1ccccc1)c1ccccc1C(=O)Nc1cc(OC)ccc1OC,-1,-3,-1,-6,1
COC(=O)c1ccc2nc(-c3ccco3)c(Cc3ccccc3OC)n2c1,1.3*,2,6,-2,-2
Cc1ccccc1S(=O)(=O)N(C)C[C@H]1OCc2cnnn2CCCC(=O)N([C@H](C)CO)C[C@@H]1C,-1,0,2,-4,0
NCC(c1ccco1)c1c[nH]c2ccccc12 (stereo not drawn),0,6.1*,-1,-1,0
CC(Oc1ccccc1Cl)C(=O)N(Cc1ccco1)C1CCS(=O)(=O)C1 (stereo not drawn),1.6*,-1,-2,3,1
O=C(Cn1cc(S(=O)(=O)Cc2ccccc2F)c2ccccc21)N1CCOCC1,-1,0,11*,2,0
Cc1ccc(OCCC(=O)OCC(=O)Nc2ccc(C)c(S(=O)(=O)N3CCOCC3)c2)cc1,-1,0,1,-2,3.7*
Cc1cc(C)cc(N(CC(=O)NC2CCC(C)CC2)S(=O)(=O)c2ccc(C)c(C)c2)c1 (stereo not drawn),0,-1,5,1,2
O=C(Nc1c(C(=O)Nc2cccc(F)c2)oc2ccccc12)c1ccc2c(c1)OCO2,-1,-1,2,0,0
COc1ccc(O)c(C(=O)c2cnn(C(=O)c3cccc(N(C)C)c3)c2)c1,0,4,10,5,1
Cc1nn(-c2nc3ccccc3s2)c(N)c1-c1ccc(Cl)cc1,0,-2,2,1,0
Cc1cccn2cc(-c3ccccc3)nc12,1.1*,5,13*,3,3
O=C(Cc1ccc(Br)cc1)NC1CCCc2ccccc21 (stereo not drawn),-1,-2,-3,-2,0
SMILES,ssDAF-12 act,hcDAF12 agonist,hgDAF12 agonist,SMARCA2 act,DAX1 inh
CCOC(=O)c1ccc(N2Cc3ccccc3C2=NC(=O)c2ccncc2)cc1,0,0,5,8,2
CC(OC(=O)c1n[nH]c2ccccc12)C(=O)Nc1ccccc1[N+](=O)[O-] (stereo not drawn),1.0*,3,4,3,0
COc1ccccc1OCc1cc(C(=O)N(C)CCC2CCOCC2)no1,1,5,10,7,3.9*
O=C(O)c1cccc([N+](=O)[O-])c1C(=O)Nc1ccc2ccccc2c1,1.8*,6.5*,4,2,0
O=C(COc1ccccc1)Nc1cc(Cl)ccc1Cl,0,5.9*,7,1,1
NC(=O)CCCn1c(C(=O)c2ccc(Cl)cc2)c2ccc(C(F)(F)F)cc2[n+]1[O-],1.2*,5,-1,0,0
Cc1ccc(-n2nnc(-c3cccnc3)n2)cc1,0,2,9,5,2
CC(C)(C)[C@@H]1/C(=C/C2CC2)N2C(=O)C[C@@H](c3ccccc3)N=C2N1Cc1ccc2c(c1)OCO2,-2,-2,-1,·,·
Cc1sc(N=Nc2ccc(N(C)C)cc2)[n+]([O-])c1C,0,4,5,2,3.7*
O=C(Cc1ccc(NC(=O)C2CCN(C(=O)CCc3ccccc3)CC2)cc1)Nc1cccc(C(=O)N2CCCC2)c1,-1,-2,-1,-5,0
C/C(Cn1cnc([N+](=O)[O-])n1)=N\NC(=O)c1cccc(F)c1,1,2,11*,5,0
O=C(C1CCN(c2cncnc2)CC1)N1CCOCC1,0,0,3,-2,-1
CC(=O)OCCCN1C(=O)CCC12CCC(C)CC2 (stereo not drawn),-1,-2,-2,-3,-1
O=c1c2sc(-c3ccccc3)cc2nc2n1CCCCC2,0,4,12*,4,3
c1ccc(Nc2ccc(NCCc3c[nH]c4ccccc34)cc2)cc1,1,2,0,-2,-1
Cc1cccc(N/N=C2/COC(C)(C)CC2=O)c1,0,5,13*,7.9*,3
Cc1ccc(O)c(NC(=O)c2onc(C)c2Cl)c1,1.8*,6.0*,4,4,0
C/C(=N\OC(=O)NC(C)C)c1sc(-c2ccc(Cl)cc2)nc1C,-1,1,5,4,1
COc1cc(Cn2c3ccc(NC(=S)NCc4ccc(C)cc4)cc3c(=O)n2C)ccc1F,-2,-2,-6,2,-2
O=C(C1CCCN(S(=O)(=O)c2cccs2)C1)N1CCN(Cc2ccccc2)CC1 (stereo not drawn),-1,-3,2,-6,-1
O=C(Nc1ccc2c(c1)OCCO2)c1ccc(Br)o1,0,4,12*,5,2
CCN(CC)CCNC(=O)c1cccc(NC(=O)C(=O)c2ccccc2NC(C)=O)c1,0,5.9*,4,-4,0

# Screens (PubChem)
